Measurements taken from the supplement of paper PMC6555819.

Key:
Assay in all cases: PBM binding z-score (relative to random genomic background probes); higher = stronger binding; sequences stand for … in GC…GCGATTGACAGCGTAGAATGAAGG
[1] = system: PPARg:RXRa IVT, anti-PPARg (NR concentration 270 nM, RXRa partner concentration 90 nM)
Summary of the method: (§1)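 Scanned fluorescence from custom Agilent 4×180K protein-binding microarrays was regression-normalized. Binding z-scores use random background probes as reference. Ligand-free nuclear receptor dimers were incubated on the arrays for 1 h and detected with antibodies against each partner (one per run).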

[2] = system: PPARg homodimer (NR concentration 180 nM)
Summary of the method: as §1

[3] = system: PXR:RXRa (NR concentration 270 nM, RXRa partner concentration 90 nM)
Summary of the method: as §1

[4] = system: PXR homodimer (NR concentration 270 nM)
Summary of the method: as §1

[5] = system: RARa:RXR (NR concentration 270 nM, RXRa partner concentration 90 nM)
Summary of the method: as §1

[6] = system: RARa homodimer (NR concentration 270 nM)
Summary of the method: as §1

[7] = system: RARb:RXRa (NR concentration 270 nM, RXRa partner concentration 90 nM)
Summary of the method: as §1

[8] = system: RARb homodimer (NR concentration 270 nM)
Summary of the method: as §1

[9] = system: PPARg DBDmut:RXRa IVT, anti-PPARg (DBD mutation: PPARg1 K132A/R137A, NR concentration 270 nM, RXRa partner concentration 90 nM)
Summary of the method: as §1

[10] = system: PPARg DBDmut IVT, anti-PPARg (DBD mutation: PPARg1 K132A/R137A, NR concentration 270 nM)
Summary of the method: as §1

Sequence	PBM binding z-score [1]	PBM binding z-score [2]	PBM binding z-score [3]	PBM binding z-score [4]	PBM binding z-score [5]	PBM binding z-score [6]	PBM binding z-score [7]	PBM binding z-score [8]	PBM binding z-score [9]	PBM binding z-score [10]
CCGAATAGGTTACGAGGGGGCATTCAGTGCGAAT	3.59	2.64	5.5	5.9	3.8	0.865	2.89	2.69		
CAAACGAGGTCACGAAAGGTCAAAGTCGAATGAC	7.7	7.67		9.37		5.09		6.1	2.28	3.02
CCTCGGAGGTCAACAGGAGGTCAGAGCTGCCAGA	4.76	5.25		1.63		1.53		5.7	-0.0592	-0.488
TTACCAAGGTCAAAGGTCGTTGATGCACGCCTTG	6.12	4.12		2.27		1.08		4.89	2.16	2.19
CTATGTAGGTTAGGGGGGTCATTCAGTTTGAAAG	6.9	4.93	6.22	11.2	5.88	3.17	4.13	4.06		
CGAACTAGGTCGCCAGGACAGTGAAGAGGTTGGA	5.49	-0.09	-0.103	-0.264	0.141	-0.715	1.48	1.04		-0.449
CCTACTGGGTCACGAAAGGTCATTGATTCAGTGA	8.65	4.41		2.09		2.35		5.9	1.64	2.22
ATATGTAGGTTAGGGTCAGTCAGAAAGTAGGGAA	6.71	2.59	2.64	1.6	3.41	2.63	3.22	3.34		1.66
CCGAGTAGGTTACTAGGGGGCATTCAGTGCGAAT	4.9	1.47	4.21	6.49	2.34	0.177	1.92	2.16		
TGTCAAAGTTCAAAGGTTACGTAAGTATCCACAC	5.16	3.27		4.04		1.12		4.75	1.58	1.43
CGAACAAGGTCACCAGGACAGTGAAGAGGTTGGA	6.18	4.85	4.68	1.1	5.71	3.06	5.3	4.07		1.95
CCGAGTAGGTTACGAGGGGTCATTCAGTGCGAAT	4.3	4.32		10.4	6.71	1.29	3.35	3.68		
CAAACAAGGTCACGAAAGGTCAAAGTCGAATGAC	7.11	8.44		7.51		5.3		6.14	3.1	3.53
CTATGTAGGTTACGGGGGTCATTCAGTTTGAAAG	7.98	2.65	6.2	10.9	6.09	0.56	3.71	4.09		
CTATGTGGGTTAAGGGGGTCATTCAGTTTGAAAG	7.71	6.11	6.07	12.1	5.68	3.73	3.91	4.44		
TCGTGTAGGTTACGGGGGCATTCAGGGATGAAGA	6.27	3.1	3.98	2.98	3.71	1.46	3.34	2.92		
GCTTAAGGGTCAAAGGTTATAGCATGAATAGAAT	5.94	4.8		0.657		1.94		4.32	2.24	1.36
CCGAGGAGGTTACGAGGGGGCATTCAGTGCGAAT	3.07	1.6	6.25	6.9	3.97	-0.256	2.89	2.52		
CGAACGAGGTCACCAGGACAGTGAAGAGGTTGGA	6.99	3.06	5.37	0.985	5.85	1.08		4.89		-0.0539
CGAACTAGGTCAAAGGACATTGAAAGGCGACGTA	8.46	2.37	1.39	0.177	2.7	0.467	3.96	3.01		2.63

Sequence	PBM binding z-score [1]	PBM binding z-score [2]	PBM binding z-score [3]	PBM binding z-score [4]	PBM binding z-score [5]	PBM binding z-score [6]	PBM binding z-score [7]	PBM binding z-score [8]	PBM binding z-score [9]	PBM binding z-score [10]
GCTTACGGGTCAAAGGTCATAGCATGAATAGAAT	7.02	4.66		1.47		2.21		5.12	2.05	1.67
CTATGTAGGTTAAGGGAGTCATTCAGTTTGAAAG	6.74	0.863		0.389	0.462	0.236	0.814	0.609		
CGTCAAAGTTCAACTAAGGTCACGTAAAGCACGC	3.7	6.25		12.2		3.25		6.11	0.74	1.77
CAAACGAGGTCACCGGAAGGTCAAAGTCCGCATG	7.57	6.98		6.23		2.61		6.03	4.42	0.844
TGTCAAAGGTCAAAGGTAACGTAAGTATCCACAC	7.56	5.28		1.31		3.71		5.11	5.45	6.39
ATCGAAAGGTCAAAGGTGAGTATACCCACCCGAA	6.1	4.41		1.6		3.03		5.31	3.13	3.86
CAAACGAGGTCAAGGTCAAAGTCGGTTTGTGCCA	7.3	4.15		4.12		2.66		5.54	3.16	1.96
CCGAGAAGGTTACGAGGGGGCATTCAGTGCGAAT	2.5	2.11	5.85	5.71	4.07	0.612	3.24	2.66		
CCAACTAGGTCAAAGGACAGTGAAAGGCGACGTA	7.88	1.68	1.09	0.436	2.36	0.964	4.07	3.15		0.729
ATATGTAGGTTGGGGTCATTCAGAAAGTAGGGAA	4.46	3.59	6.18	3.64	6.42	3.34	3.75	4.06		2.36
CAAACTAGGTCACCGAAAGGTCAAAGTCCGCATG	9.24	9.63		3.23		4.75		5.37	8.36	7.3
CGAACTAGGTCAAGGGACAGTGAAAGGCGACGTA	8.18	1.42	0.929	-0.504	1.71	0.0645	3.92	2.99		0.0336
GCTTAGGGGTCAAAGGTTATAGCATGAATAGAAT	6.52	2.86		1.2		1.8		4.64	3.02	2.44
ACTTAGGGGTCAACGAGGTTATAGCACGCGTATA	5.93	3.01		9.1		2.38		5.02	2.39	2.86
CGAACTAGGTCTAAGGACAGTGAAAGGCGACGTA	1.78	-0.156	-0.521	-0.563	0.0659	-0.52	0.287	0.133		-0.598
TCTCGGAGGTCACGAAAGGTCAGAGCTCGACATC	6.3	6.9		3.6		5.11		6.12	1.39	2.35
CGAACGAGGTCAAAGGACAGTGAAAGGCGACGTA	6.29	6.42	5.26	1.74	5.86	0.557	5.01	3.88		3.98
TCGAGTAGGTCACGGGGGCATTCAGGGATGAAGA	7.67	3.98	4.92	1.77	5.53	1.36	4.66	4.32		
CTATGTAGGTCAAGGGGGTCATTCAGTTTGAAAG	9.07	5.3		13.1		2.29	5.06	4.85		
